Assay in all cases: DAPPL (digital affinity profiling via proximity ligation, sequencing); 10 mM Tris-HCl pH 7.5, 50 mM NaCl, 1 mM DTT, 4% glycerol, room temperature, 30 min; GST-TFs on glutathione beads, 16-mer random dsDNA library, 0.1% formaldehyde crosslink after washing; high values mean tight binding
Common to all, as to conditions: protein: recombinant; tags: N-terminal GST; dsDNA, one strand shown

One test addresses T1, FLI1 (Homo sapiens, UniProt Q01543 1-452).
T1 sequence: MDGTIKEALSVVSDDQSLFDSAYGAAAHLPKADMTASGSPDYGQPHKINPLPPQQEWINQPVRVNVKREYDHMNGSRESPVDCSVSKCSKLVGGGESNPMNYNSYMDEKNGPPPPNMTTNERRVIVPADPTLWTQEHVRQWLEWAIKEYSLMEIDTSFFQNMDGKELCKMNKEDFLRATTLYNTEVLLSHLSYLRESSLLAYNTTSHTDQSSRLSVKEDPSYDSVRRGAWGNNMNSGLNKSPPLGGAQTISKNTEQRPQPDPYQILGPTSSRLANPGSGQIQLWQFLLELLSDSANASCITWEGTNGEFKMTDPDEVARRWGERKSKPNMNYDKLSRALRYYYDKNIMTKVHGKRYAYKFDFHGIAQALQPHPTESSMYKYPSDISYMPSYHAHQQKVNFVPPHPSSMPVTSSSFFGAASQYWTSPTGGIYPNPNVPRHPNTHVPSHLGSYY
The method, boiled down: (§1)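 GST fusions of human transcription factors were expressed in yeast and captured with glutathione beads. Once given DNA barcodes and pooled alongside a tag-only sample, they were incubated for 30 min at room temperature with 200 nmole of a random double-stranded 16-mer DNA library in Tris/NaCl/DTT/glycerol buffer, then washed, crosslinked (0.1% formaldehyde), proximity-ligated, PCR-amplified and sequenced on an Illumina NextSeq500. The binding signal of each hexamer is its read frequency for a factor divided by its frequency for the tag-only sample.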

The target in the next test is T2, ELK1 (Homo sapiens, UniProt P19419 1-428).
T2 sequence: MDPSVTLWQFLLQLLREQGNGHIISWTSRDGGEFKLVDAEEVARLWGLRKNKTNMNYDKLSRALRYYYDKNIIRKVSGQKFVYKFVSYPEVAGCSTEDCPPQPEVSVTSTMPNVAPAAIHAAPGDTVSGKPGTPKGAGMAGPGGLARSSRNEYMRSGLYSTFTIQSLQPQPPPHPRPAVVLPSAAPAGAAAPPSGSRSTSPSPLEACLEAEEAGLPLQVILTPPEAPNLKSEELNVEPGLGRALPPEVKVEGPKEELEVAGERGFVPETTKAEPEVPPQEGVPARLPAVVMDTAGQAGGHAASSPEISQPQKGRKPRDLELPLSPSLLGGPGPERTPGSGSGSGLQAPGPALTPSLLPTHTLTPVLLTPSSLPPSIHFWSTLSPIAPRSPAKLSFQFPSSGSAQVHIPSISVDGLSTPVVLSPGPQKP
The method, boiled down:
as §1

A further test concerns the target T3, GABPA (Homo sapiens, UniProt Q06546 1-454).
T3 sequence: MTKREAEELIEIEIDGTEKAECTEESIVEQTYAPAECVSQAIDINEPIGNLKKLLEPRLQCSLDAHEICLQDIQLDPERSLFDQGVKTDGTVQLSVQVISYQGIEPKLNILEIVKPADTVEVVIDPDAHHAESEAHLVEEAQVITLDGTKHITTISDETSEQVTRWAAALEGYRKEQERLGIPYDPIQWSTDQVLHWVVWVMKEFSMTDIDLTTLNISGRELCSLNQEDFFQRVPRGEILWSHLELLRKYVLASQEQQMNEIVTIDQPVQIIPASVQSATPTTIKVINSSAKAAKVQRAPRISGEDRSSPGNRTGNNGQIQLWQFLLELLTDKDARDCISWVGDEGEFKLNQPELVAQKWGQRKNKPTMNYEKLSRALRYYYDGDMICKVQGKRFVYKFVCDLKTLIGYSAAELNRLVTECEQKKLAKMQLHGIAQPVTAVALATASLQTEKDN
The method, boiled down: as §1

The next test has as its target T4, ERG (Homo sapiens, UniProt P11308 1-479).
T4 sequence: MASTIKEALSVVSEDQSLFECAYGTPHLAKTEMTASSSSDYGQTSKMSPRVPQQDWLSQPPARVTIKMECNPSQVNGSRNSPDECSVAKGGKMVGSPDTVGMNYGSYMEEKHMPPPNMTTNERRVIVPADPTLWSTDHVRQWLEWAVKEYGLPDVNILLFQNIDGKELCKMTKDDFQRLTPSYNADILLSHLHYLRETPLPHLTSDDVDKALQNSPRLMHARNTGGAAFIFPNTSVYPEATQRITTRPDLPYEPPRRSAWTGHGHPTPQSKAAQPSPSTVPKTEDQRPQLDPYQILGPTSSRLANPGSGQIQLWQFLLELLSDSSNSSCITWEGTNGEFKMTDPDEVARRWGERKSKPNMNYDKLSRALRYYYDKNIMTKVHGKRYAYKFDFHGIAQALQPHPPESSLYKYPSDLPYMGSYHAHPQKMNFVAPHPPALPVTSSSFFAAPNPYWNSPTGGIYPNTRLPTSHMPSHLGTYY
In a few lines: as §1

In a further test the target is ELF1 (Homo sapiens, UniProt P32519 1-619). The method, boiled down: as §1
In a further test the target is T5, EHF (Homo sapiens, UniProt Q9NZC4 1-300).
T5 sequence: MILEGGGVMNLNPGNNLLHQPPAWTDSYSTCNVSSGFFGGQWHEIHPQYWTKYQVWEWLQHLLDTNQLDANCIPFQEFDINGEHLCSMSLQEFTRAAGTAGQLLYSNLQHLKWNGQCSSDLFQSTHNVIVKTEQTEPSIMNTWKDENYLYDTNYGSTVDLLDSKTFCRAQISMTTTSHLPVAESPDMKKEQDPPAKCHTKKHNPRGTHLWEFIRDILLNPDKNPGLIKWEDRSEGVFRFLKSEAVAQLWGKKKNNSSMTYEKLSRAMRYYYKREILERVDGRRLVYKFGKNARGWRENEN
In a few lines: as §1

Another test concerns the target SPI1 (Homo sapiens, UniProt P17947 1-270). In a few lines: as §1
In a further test the target is SPIB (Homo sapiens, UniProt Q01892 1-262). In a few lines: as §1
Another test has as its target T6, ELK3 (Homo sapiens, UniProt P41970 1-407).
T6 sequence: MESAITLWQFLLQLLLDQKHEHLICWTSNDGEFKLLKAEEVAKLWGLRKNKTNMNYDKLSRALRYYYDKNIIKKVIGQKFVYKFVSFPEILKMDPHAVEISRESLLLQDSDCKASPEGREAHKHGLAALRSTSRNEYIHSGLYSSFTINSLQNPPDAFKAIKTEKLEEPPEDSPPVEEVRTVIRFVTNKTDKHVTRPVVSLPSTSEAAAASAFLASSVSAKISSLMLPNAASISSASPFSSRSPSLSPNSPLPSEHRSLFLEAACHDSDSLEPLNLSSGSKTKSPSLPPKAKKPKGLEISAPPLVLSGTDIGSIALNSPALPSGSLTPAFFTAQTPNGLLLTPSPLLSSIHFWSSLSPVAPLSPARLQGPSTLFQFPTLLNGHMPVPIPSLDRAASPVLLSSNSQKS
The method, boiled down:
as §1

A further test addresses T7, FEV (Homo sapiens, UniProt Q99581 1-238).
T7 sequence: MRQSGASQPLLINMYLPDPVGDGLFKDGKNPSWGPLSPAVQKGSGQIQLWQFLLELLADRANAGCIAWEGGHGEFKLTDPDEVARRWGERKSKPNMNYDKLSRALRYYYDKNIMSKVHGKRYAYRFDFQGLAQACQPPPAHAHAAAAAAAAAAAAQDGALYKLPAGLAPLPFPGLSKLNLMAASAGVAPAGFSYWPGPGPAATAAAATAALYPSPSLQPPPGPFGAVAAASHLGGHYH
The method, boiled down:
as §1

Another test addresses ETV5 (Homo sapiens, UniProt P41161 1-510). In a few lines:
as §1

For another test, the target named is T8, SPIC (Homo sapiens, UniProt Q8N5J4 1-248).
T8 sequence: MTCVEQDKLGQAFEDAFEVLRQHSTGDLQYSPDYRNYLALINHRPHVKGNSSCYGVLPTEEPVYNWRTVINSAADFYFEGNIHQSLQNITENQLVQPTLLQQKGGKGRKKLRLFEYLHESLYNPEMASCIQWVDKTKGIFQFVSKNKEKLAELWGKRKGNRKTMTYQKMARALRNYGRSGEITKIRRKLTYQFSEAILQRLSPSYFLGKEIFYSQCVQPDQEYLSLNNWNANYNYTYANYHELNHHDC
In a few lines: as §1

In another test the target is ELF4 (Homo sapiens, UniProt Q99607 1-663). In a few lines:
as §1

The next test concerns the target T9, ELK4 (Homo sapiens, UniProt P28324-2 1-405).
T9 sequence: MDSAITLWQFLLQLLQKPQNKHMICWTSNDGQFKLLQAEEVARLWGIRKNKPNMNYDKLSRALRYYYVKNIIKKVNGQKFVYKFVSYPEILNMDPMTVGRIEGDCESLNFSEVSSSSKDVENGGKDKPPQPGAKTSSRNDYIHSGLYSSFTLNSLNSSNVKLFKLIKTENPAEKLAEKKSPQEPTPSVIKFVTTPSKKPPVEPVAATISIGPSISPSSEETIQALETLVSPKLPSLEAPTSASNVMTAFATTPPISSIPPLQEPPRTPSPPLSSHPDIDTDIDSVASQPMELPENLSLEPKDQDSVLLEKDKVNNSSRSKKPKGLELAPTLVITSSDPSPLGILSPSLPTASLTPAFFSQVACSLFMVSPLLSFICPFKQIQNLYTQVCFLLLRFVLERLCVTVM
The method, boiled down: as §1

Another test addresses T10, ETV2 (Homo sapiens, UniProt O00321 1-342).
T10 sequence: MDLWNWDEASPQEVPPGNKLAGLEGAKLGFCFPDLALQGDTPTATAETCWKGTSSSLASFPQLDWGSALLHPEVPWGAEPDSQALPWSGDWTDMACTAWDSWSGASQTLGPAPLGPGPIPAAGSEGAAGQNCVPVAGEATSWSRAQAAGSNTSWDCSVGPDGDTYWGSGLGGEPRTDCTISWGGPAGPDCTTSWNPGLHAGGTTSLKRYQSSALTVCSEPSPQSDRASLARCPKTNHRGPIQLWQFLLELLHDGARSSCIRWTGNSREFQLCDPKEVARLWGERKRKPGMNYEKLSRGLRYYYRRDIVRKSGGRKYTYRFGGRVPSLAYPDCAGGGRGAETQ
In a few lines:
as §1

The next test addresses T11, ELF3 (Homo sapiens, UniProt P78545 1-371).
T11 sequence: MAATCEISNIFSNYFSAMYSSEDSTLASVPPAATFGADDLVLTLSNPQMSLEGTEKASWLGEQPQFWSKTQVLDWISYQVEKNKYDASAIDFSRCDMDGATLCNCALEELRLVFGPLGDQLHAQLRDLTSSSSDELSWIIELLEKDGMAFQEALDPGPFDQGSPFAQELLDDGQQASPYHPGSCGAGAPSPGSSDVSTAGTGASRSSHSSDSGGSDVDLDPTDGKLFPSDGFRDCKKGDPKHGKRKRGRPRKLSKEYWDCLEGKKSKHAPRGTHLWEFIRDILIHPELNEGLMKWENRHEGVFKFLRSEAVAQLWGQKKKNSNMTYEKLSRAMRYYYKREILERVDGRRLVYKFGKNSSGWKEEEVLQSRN
The method, boiled down: as §1

A further test has as its target ETV1 (Homo sapiens, UniProt P50549 1-477). The method, boiled down:
as §1

Sequence of ETV5 (P41161 whole entry): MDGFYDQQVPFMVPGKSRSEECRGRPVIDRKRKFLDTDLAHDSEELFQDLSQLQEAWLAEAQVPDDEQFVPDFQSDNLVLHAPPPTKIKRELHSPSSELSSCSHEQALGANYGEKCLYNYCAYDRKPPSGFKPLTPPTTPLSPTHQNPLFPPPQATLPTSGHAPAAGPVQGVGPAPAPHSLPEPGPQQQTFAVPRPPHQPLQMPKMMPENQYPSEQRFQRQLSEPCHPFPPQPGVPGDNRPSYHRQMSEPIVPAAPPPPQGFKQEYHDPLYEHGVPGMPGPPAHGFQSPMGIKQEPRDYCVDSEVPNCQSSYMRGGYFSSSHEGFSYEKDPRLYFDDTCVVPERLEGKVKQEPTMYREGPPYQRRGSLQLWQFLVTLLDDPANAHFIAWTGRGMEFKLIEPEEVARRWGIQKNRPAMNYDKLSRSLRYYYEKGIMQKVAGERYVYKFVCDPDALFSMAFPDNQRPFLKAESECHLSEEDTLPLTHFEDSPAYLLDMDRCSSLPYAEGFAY
Sequence of ELF4 (Q99607 whole entry): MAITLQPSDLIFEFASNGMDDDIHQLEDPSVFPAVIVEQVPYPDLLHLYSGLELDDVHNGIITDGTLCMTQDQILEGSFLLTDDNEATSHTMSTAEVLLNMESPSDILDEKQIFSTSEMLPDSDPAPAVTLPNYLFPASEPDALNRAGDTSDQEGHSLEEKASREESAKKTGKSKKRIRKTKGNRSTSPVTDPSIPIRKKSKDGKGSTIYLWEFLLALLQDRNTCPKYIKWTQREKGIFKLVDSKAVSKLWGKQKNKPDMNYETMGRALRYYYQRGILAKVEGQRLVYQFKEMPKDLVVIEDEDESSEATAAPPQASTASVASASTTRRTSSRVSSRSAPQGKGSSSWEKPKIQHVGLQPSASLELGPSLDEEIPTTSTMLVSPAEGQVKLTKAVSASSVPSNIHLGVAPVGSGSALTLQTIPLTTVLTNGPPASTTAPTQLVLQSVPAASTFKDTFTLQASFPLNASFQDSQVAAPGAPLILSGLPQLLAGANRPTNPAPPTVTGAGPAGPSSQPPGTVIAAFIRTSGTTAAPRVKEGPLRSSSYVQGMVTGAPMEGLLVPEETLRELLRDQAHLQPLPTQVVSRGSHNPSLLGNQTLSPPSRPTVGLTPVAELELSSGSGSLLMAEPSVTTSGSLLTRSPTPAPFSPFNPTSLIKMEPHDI
Sequence of SPIB (Q01892 whole entry): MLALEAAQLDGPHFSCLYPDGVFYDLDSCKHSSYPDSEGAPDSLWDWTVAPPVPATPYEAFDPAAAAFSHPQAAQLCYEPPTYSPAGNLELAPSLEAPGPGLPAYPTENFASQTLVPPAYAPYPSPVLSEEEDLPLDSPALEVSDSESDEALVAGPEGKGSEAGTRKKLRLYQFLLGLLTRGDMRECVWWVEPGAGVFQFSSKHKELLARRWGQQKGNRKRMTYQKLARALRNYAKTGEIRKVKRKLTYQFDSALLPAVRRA
Sequence of ELF1 (P32519 whole entry): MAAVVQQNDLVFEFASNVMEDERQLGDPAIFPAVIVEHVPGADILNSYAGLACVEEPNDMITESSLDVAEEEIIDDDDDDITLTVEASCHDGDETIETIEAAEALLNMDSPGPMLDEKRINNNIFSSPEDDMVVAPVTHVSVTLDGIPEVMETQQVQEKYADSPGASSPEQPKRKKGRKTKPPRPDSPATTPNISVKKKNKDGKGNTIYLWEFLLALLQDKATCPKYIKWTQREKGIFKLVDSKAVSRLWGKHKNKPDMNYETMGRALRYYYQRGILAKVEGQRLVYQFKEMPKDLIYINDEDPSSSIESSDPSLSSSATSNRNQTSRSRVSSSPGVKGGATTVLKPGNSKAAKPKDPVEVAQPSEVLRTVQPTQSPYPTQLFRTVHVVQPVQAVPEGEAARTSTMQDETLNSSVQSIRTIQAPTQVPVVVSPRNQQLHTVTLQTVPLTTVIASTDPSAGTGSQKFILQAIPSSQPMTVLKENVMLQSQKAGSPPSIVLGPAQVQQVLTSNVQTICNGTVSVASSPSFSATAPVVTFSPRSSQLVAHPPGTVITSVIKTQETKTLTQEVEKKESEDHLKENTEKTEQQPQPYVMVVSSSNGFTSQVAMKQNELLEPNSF
Sequence of ETV1 (P50549 whole entry): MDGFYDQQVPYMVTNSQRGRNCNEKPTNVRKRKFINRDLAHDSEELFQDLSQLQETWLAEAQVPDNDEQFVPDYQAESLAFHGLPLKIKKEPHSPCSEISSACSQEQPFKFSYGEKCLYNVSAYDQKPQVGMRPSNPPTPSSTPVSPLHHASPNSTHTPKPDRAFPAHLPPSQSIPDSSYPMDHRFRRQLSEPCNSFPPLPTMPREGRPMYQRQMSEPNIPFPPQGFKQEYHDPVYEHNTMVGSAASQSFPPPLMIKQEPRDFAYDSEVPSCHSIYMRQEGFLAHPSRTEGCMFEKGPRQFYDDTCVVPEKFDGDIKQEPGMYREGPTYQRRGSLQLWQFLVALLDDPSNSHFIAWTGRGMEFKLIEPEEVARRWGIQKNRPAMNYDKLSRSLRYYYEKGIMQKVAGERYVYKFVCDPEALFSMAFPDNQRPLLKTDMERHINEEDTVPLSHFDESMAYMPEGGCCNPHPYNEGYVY

Turning to CACCAT, the binding signal with FLI1 was 1.2 fold enrichment (6-mer frequency, TF over GST control); with ELK1, 1.16 fold enrichment (6-mer frequency, TF over GST control); with GABPA, 1.06 fold enrichment (6-mer frequency, TF over GST control); in the test with ERG, 1.08 fold enrichment (6-mer frequency, TF over GST control); in the test with ELF1, 1.14 fold enrichment (6-mer frequency, TF over GST control); in the test with EHF, 1.12 fold enrichment (6-mer frequency, TF over GST control). In addition, the binding signal with SPI1 is 1.03 fold enrichment (6-mer frequency, TF over GST control); with SPIB, 1 fold enrichment (6-mer frequency, TF over GST control); in the test with ELK3, 1.22 fold enrichment (6-mer frequency, TF over GST control); with FEV, 1.05 fold enrichment (6-mer frequency, TF over GST control); with ETV5, 1.11 fold enrichment (6-mer frequency, TF over GST control); in the test with SPIC it was 1.06 fold enrichment (6-mer frequency, TF over GST control). Besides, the binding signal with ELF4 was 1.12 fold enrichment (6-mer frequency, TF over GST control); in the test with ELK4, 1.21 fold enrichment (6-mer frequency, TF over GST control); with ETV2 it was 1.17 fold enrichment (6-mer frequency, TF over GST control); with ELF3, 1.1 fold enrichment (6-mer frequency, TF over GST control); with ETV1, 1.08 fold enrichment (6-mer frequency, TF over GST control).

CAATGC: the binding signal was 1.21 fold enrichment (6-mer frequency, TF over GST control) with FLI1; 1.23 fold enrichment (6-mer frequency, TF over GST control) with ELK1; 1.21 fold enrichment (6-mer frequency, TF over GST control) in the test with GABPA; 1.12 fold enrichment (6-mer frequency, TF over GST control) with ERG; 1.21 fold enrichment (6-mer frequency, TF over GST control) in the test with ELF1; 1.17 fold enrichment (6-mer frequency, TF over GST control) with EHF. Further, the binding signal with SPI1 is 1.12 fold enrichment (6-mer frequency, TF over GST control); with SPIB, 1.32 fold enrichment (6-mer frequency, TF over GST control); with ELK3, 1.21 fold enrichment (6-mer frequency, TF over GST control); with FEV it was 1.16 fold enrichment (6-mer frequency, TF over GST control); with ETV5, 1.22 fold enrichment (6-mer frequency, TF over GST control); with SPIC, 1.12 fold enrichment (6-mer frequency, TF over GST control). Further, the binding signal with ELF4 is 1.3 fold enrichment (6-mer frequency, TF over GST control); with ELK4, 1.21 fold enrichment (6-mer frequency, TF over GST control); with ETV2 it was 1.21 fold enrichment (6-mer frequency, TF over GST control); with ELF3, 1.22 fold enrichment (6-mer frequency, TF over GST control); in the test with ETV1, 1.12 fold enrichment (6-mer frequency, TF over GST control).

For the origin of these results see PMC7862700, “An all-to-all approach to the identification of sequence-specific readers for epigenetic DNA modifications on cytosine”.
